Results published in PubChem BioAssay AID1159580 (chemical genetic matrix, 2015).
In all, about 5,500 compounds went through this assay and about 2,000 (36%) were called active. Not shown: some 18% with an inconclusive outcome. No stated cut-off is given here; in the data, active means normalized growth mostly below about 0.91 (no sharp cut-off); inconclusive means no clear call, values can overlap the other calls; inactive means mostly above about 0.92. The list shows a part of the results.

Test: chemical genetic growth profiling, strain panel (AID 1159580);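 further: tested at 20 µM; growth read once vehicle control cultures reached saturation at 30 °C; 1 = growth at the plate median or of vehicle wells; lower values mean less growth of the strain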
Details: S. cerevisiae deletion strains, growth OD

Measured: normalized growth

N.N.O=C(O)C1(C(=O)O)CCC1.[Pt+2]
inactive: locus YAL040C, strain CLN3, active compounds read low 0.986 | locus YCL061C, strain MRC1 (second series), active compounds read low 1 | locus YDR150W, strain NUM1, active compounds read low 1 | locus YDR363W, strain ESC2, active compounds read low 0.988 | locus YER002W, strain NOP16, active compounds read low 1.02 | locus YMR307W, strain GAS1, active compounds read low 0.984 | locus YNL175C, strain NOP13, active compounds read low 0.998 | locus YNL197C, strain WHI3, active compounds read low 1.04 | locus YNL224C, strain SQS1, active compounds read low 1 | locus YOR083W, strain WHI5 (second series), active compounds read low 0.995 | locus YPL055C, strain LGE1, active compounds read low 0.998
